Assay outcomes (PubChem)
In the library only some 6.6% were active in any assay of this set; here they are far more common.
KB-3-1 cytotox – KB-3-1 parental cell cytotoxicity | KB-3-1 viability, CellTiter-Glo ATP luminescence, 72 h | Potency, µM (highest dose often 46.1 µM), hits mostly cytotoxic | actives 1.4% (n = 400,000); further: on the % scale 0 is the no-effect control and ±100 the full control effect; nearly all actives have a fitted effect of over 60% in size
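KB-3-1 cells, DMEM (no phenol red) + 10% FBS; compound by pin transfer, 72 h, 37 °C. Readout: CellTiter-Glo luminescence after 10 min. Data normalized, curve-fitted.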
KB-V1 cytotox – kills drug-selected multidrug resistant KB-V1 cells | KB-V1 MDR cells viability, CellTiter-Glo, 72 h | Potency, µM (highest dose often 46.1 µM), hits mostly cytotoxic | actives 3.4% (n = 400,000) | AID 1347076; further: on the % scale 0 is the no-effect control and ±100 the full control effect; nearly all actives have a fitted effect of over 60% in size
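In this primary screen, KB-V1 cells overexpressing P-gp are incubated with library compounds (lowest to highest concentration) for 72 h at 37 degrees C before a luminescent ATP viability read.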
PTAP TSG101 blk – blocks PTAP/TSG101 interaction to inhibit HIV-1 budding; Potency, µM (series often up to 115 µM), for inactives: top-dose activity change, negative = inhibition, actives largely listed as inhibitors; Fluorescence polarization, FITC-PTAP peptide / Tsg101 binding; 340,000 tested, under 10 active; AID 493005; Q99816; active means well fitted inhibition curve with a large enough effect in the main read-out, with a control signal flat, not every such curve was filed as active; inconclusive means small, poorly fitted or top-dose-only effect, or effect the other way, or a change in a side signal; inactive means no such curve, though single readings can be large or run the other way; further: % of control where 0% means no effect
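Compounds were pin-transferred onto Tsg101 binding domain (10 uM final) in HEPES pH 7.5 buffer, then FITC-PTAP peptide was added at 50 nM final. After 20 min at RT, polarization reported peptide displacement across a qHTS concentration series.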
SW480 rerep – induces DNA re-replication in SW480 colon adenocarcinoma cells | SW480 DNA re-replication, Hoechst DNA content imaging, 48 h | Potency, µM (doses to about 46.1 µM), for inactives: at the highest dose re-replication activation, hits mostly activators | actives 1.8% (n = 340,000); further: % of control where 0% means no effect; nearly all actives have a fitted effect of over 55% in size
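Image-based DNA-content assay: after two days of treatment, nuclei were labelled with the DNA dye Hoechst and imaged, and hits were compounds raising the count of nuclei showing high fluorescence intensity.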
RGS4 inhibitor – human RGS4 inhibition | P49798 | Transcreener GDP fluorescence polarization, RGS4-accelerated GTP hydrolysis | Potency, µM (titrated, usually from 114 µM), without a hit: top-dose activity change, negative = inhibition, actives largely listed as inhibitors | actives 0.039% (n = 390,000); further: on the % scale 0 is the no-effect control and ±100 the full control effect; nearly all actives have a fitted effect of over 75% in size
Target sequence (P49798 whole entry, looked up): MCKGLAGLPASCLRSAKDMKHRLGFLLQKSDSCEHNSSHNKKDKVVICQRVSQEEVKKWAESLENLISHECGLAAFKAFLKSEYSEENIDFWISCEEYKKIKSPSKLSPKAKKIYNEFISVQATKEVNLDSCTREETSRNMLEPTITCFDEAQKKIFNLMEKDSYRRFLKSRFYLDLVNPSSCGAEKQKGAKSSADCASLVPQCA
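MLSMR compounds (23 nl, pin-transferred) preincubated 10 min at room temperature with a 500nM (2x) first reagent, then RGS4 at 900nM (2x) plus Transcreener GDP mix added; fluorescence polarization (620/688 nm) read before and after 90 min at 30 °C.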
MCF10A rerep – induces DNA re-replication in MCF 10a normal breast cells; MCF 10A DNA re-replication, Hoechst nuclear intensity, 48 h; Potency, µM (doses to about 46.1 µM), without a hit: top-dose activity, positive = re-replication, most hits filed as activators; actives 2.9% (n = 350,000); AID 624296; further: % of control where 0% means no effect; nearly all actives have a fitted effect of over 50% in size
* = called active by the depositor; i = inactive; ? = inconclusive; · = no result shown; [ ] = remark or other dose. Unless noted, the call rests on the fitted dose curve; in most records, active means well fitted curve in the direction sought with a large enough effect; inconclusive means small, poorly fitted or top-dose-only effect, or another doubt; inactive means no such curve, though single readings can be large; an effect the other way counts as inactive or inconclusive. Potency means the concentration at half of the fitted maximal effect.

SMILES | KB-3-1 cytotox | KB-V1 cytotox | PTAP TSG101 blk | SW480 rerep | RGS4 inhibitor | MCF10A rerep
COc1cccc(/C=N/Nc2nc3ccccc3[nH]2)c1OC | i | i | -1% | -1%[9.22 µM] | 2% | 33%
FC(F)(F)c1cnc(Sc2nc3nccc(-c4ccc(Cl)cc4)n3n2)c(Cl)c1 | i | i | -1% | 16µM* | -41% | 3.3µM*
COCCN1Cc2cc3cc(C)ccc3nc2SC1=Nc1cccc(OC)c1 | i | i | -3% | 68% | -27% | ?
O=C(c1cccnc1)N1N=C(c2cccs2)CC1c1ccc(F)cc1 (centres undefined) | i | ? | -2% | -1% | -10% | -1%
Cc1ccc(-n2nc3c(=O)n(C(C)C(=O)NCc4ccccc4C)nc(C)c3c2C)cc1 (centres undefined) | 15µM* | i | · | · | -48% | ·
COc1ccc(NC(=O)C(=O)NCC2CCCN2S(=O)(=O)c2cc(C)ccc2C)cc1 (centres undefined) | 5.8µM* | 5.8µM* | 2% | 16µM* | 6% | ?
S=c1[nH]nc(-c2ccco2)n1/N=C/C(Cl)=C/c1ccccc1 | i | i | 0% | ? | ? | 7.3µM*
O=C(NCCS(=O)(=O)N1CCN(c2ccccc2F)CC1)C(c1ccccc1)c1ccccc1 | · | · | · | · | -2% | ·
COc1ccc(C(=O)N(Cc2ccco2)Cc2cc3cc(C)ccc3[nH]c2=O)cc1OC | i | i | -5% | 10% | -20% | 3%
c1ccc(OCc2nnc3sc(C4COc5ccccc5O4)nn23)cc1 (centres undefined) | i | i | 0% | 1% | ? | 10%
O=C(CCC(=O)c1ccc(Oc2ccccc2)cc1)Nc1ccc(Cl)cc1Cl | i | i | 4% | 5.8µM* | -13% | ?
CC(C)N1CCc2c(sc(NC(=O)c3ccc4ccccc4c3)c2C(N)=O)C1 | ? | ? | 12% | 15µM* | ? | 9.2µM*
O=C(CNC(=O)c1cccc(F)c1)N/N=C/c1ccc([N+](=O)[O-])s1 | i | i | -5% | 18µM* | 23% | ?
COc1ccc(-c2csc(NC(=S)NC(=O)/C=C/c3ccco3)n2)cc1Br | 5.2µM* | 4.1µM* | -3% | ? | -27% | ?
CS(=O)(=O)N(CC(=O)NCCc1ccccc1)C1CCCCC1 | i | 23µM* | -5% | -5% | 4% | 1%
Cc1ccc2c(c1)cc(CN(Cc1ccc3c(c1)OCO3)C(=O)c1ccccc1)c1nnnn12 | i | i | -4% | 2% | -31% | 4%
COc1ccc(C(=O)Nc2cccc(C(=O)NCc3ccccc3)c2)cc1 | i | ? | -2% | 9% | 11% | 13%
COc1cc(OC)cc(C(=O)N/N=C/c2ccc(OC)c(COc3ccc(F)cc3)c2)c1 | ? | 10µM* | 0% | 5.8µM* | -22% | 5.8µM*
COc1cc(/C=N\NC(=O)c2cccc(Cl)c2)ccc1Oc1ccc([N+](=O)[O-])cn1 | i | ? | -14% | 21µM* | 10% | ?
CC1CCCCN1C(=O)Cn1c(SCC(=O)N(C)c2ccccc2)nc2ccccc21 (centres undefined) | i | i | · | · | -14% | ·
CSc1nnc(-c2sc3cc(Cl)ccc3c2Cl)n1C | ? | 18µM* | -2% | 16% | 15% | ?
CCOC(=O)C1=C(C)NC(C)=C(C(=O)OCC)C1C(=O)OCC(=O)NCc1ccccc1 | ? | ? | 0% | 11% | -12% | 12%
O=C1Cc2cc(S(=O)(=O)N3CCN(c4cccc(C(F)(F)F)c4)CC3)ccc2N1 | i | i | · | · | · | ·
O=c1c2ccccc2nnn1CSc1ccc2ccccc2n1 | i | 23µM* | -2% | 65% | -7% | ?
CN(C(=O)CSC1=Nc2ccccc2C2=NC(c3ccccc3)C(=O)N12)C1CCCCC1 (centres undefined) | i | 5.2µM* | 5% | 10% | 10% | ?
Cc1ccc(C2CC(=O)C=C(NCC(C)C)C2)cc1 (centres undefined) | ? | ? | -1% | -12% | ? | ?
O=[N+]([O-])c1ccc(S(=O)(=O)c2ccccc2)nc1 | i | i | -3% | -13% | -51% | ?
